We go through six compounds from PubChem BioAssay (NCI).

Common to all, as to test: NCI-60 one-dose screen, 48 h (100 = growth as untreated, 0 = no growth, -100 = all killed)
The test system of assay [1] is NCI-H226 lung. Particulars: 10 µM.
The subject of assay [2] is NCI-H322M lung. Particulars: 10 µM.
The test system of assay [3] is HOP-62 NSCLC. Particulars: 10 µM.
In assay [4] the test system is NCI-H460 lung. Particulars: 10 µM.
The test system of assay [5] is A549/ATCC NSCLC. Particulars: 10 µM.
For assay [6], the system named is 786-0 renal. Particulars: 10 µM.
Assay [7] concerns COLO 205 colon. Particulars: 10 µM.
In assay [8] the test system is DU-145 prostate. Particulars: 10 µM.
Assay [9] concerns SF-268 CNS. Particulars: 10 µM.
In assay [10] the test system is SF-295 CNS. Particulars: 10 µM.
The subject of assay [11] is SF-539 CNS. Particulars: 10 µM.
Assay [12] concerns HCT-15 colon. Particulars: 10 µM.
In assay [13] the test system is HT29 colon. Particulars: 10 µM.
For assay [14], the system named is SNB-75 CNS. Particulars: 10 µM.
The subject of assay [15] is SNB-19 CNS. Particulars: 10 µM.
Assay [16] relates to PC-3 prostate. Particulars: 10 µM.
Assay [17] concerns EKVX NSCLC. Particulars: 10 µM.
The test system of assay [18] is UO-31 renal. Particulars: 10 µM.
The test system of assay [19] is ACHN renal. Particulars: 10 µM.
Assay [20] has as its system HL-60(TB) leukemia. Particulars: 10 µM unless noted.

Molecules are shown by their SMILES. Compounds without any hit were thinned out: in the full panel of roughly 83,000, 20% have a hit.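 Plates (96-well) were seeded with cells, treated with compound at one concentration, and incubated for 48 hours before percent growth was determined.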 Values without a mark were called inactive. The source made the active and inactive calls. How the source made its calls: active means growth percent below 10; inactive means the rest.

Regarding `CC(=O)O[C@@H]1[C@@H]2O[C@H]2[C@@](C)(O)C(=O)[C@@H](C)C/C=C/[C@H]2[C@@H]3O[C@]3(C)[C@@H](C)C3[C@H](Cc4ccccc4)NC(=O)[C@@]312` (stereo not given in full), the growth was 65.7% in assay [1]; 92.5% in assay [2]; 5.72% (active) in assay [3]; 28.5% in assay [4]; 25.1% in assay [5]; 24.3% in assay [6]. Also, the growth in assay [7] was 38.8%; in [8], 50.2%; in [9], 26.5%; in [10], 65.4%; in [11], 51.5%; in assay [12], 54.1%. For the same compound, the growth is 36.3% in [13]; -12.9% (active) in assay [14]; 55.1% in assay [15]; 72.3% in assay [16]; 39.1% in assay [17]; 24.8% in assay [18]. For the same compound, the growth is 40.4% in assay [19] and 58.2% in assay [20].
With `C[C@@H]1CCC/C=C/[C@H]2C[C@@H](O)C[C@@H]2[C@@H](O)/C=C/C(=O)O1`, the growth was 7.32% (active) in assay [1]; 6.35% (active) in assay [2]; 1.72% (active) in assay [3]; 18.2% in assay [4]; 16.1% in assay [5]; -31.4% (active) in assay [6]. Moreover, the growth is -84.3% (active) in assay [7]; 28.4% in [8]; 17.6% in [9]; 21.6% in assay [10]; 31.7% in assay [11]; 11.2% in [12]. In addition, the growth was 0.531% (active) in assay [13]; 47% in [14]; 30.2% in assay [15]; 19.5% in assay [16]; 11.5% in assay [17]; 6.57% (active) in [18]. Also, the growth was 9.31% (active) in assay [19] and -22.7% (active) in [20].
Turning to `Cc1ccc(CNc2nc3ccc(OC/C(=C/F)CN)cc3o2)cn1`, the growth in [1] was 90.3%; in assay [2] it was 105%; in assay [3], 72.9%; in assay [4], 93.7%; in [5], 95.6%; in assay [6], 92.3%. The growth is 111% in assay [7]; 88.4% in assay [8]; 89.8% in [9]; 99.9% in [10]; 94.9% in assay [11]; 112% in assay [12]. Also, the growth in [13] is 112%; in assay [14], 55.5%; in assay [15] it was 98.8%; in assay [16], 98.3%; in assay [17], 61.7%; in assay [18], 58.4%. Further, the results for the growth in assay [19] and in [20] were 99% and 141%, respectively.
Turning to `COc1cccc2c1cc([N+](=O)[O-])c1c(C(=O)O)cc3c(c12)OCO3`, the growth in assay [1] was 104%; in [2] it was 115%; in assay [3], 113%; in assay [4], 105%; in assay [5], 100%; in assay [6], 109%. Also, the growth in assay [7] is 18.1%; in [8] it was 112%; in assay [9], 108%; in assay [10] it was 101%; in assay [11], 106%; in assay [12], 99.9%. Besides, the growth is 0.133% (active) in assay [13]; 96.2% in [14]; 102% in [15]; 95.6% in assay [16]; 97% in assay [17]; 85.1% in assay [18]. In addition, the growth is 101% in assay [19] and 105% in [20].
Turning to `CC1=C(CN(O)C(N)=O)C2=C(C)C3(CC3)[C@](C)(O)C(=O)C2=C1`, the growth is 105% in assay [1]; 26.8% in [2]; 11.4% in assay [3]; 1.16% (active) in assay [4]; 0.401% (active) in [5]; 14.9% in assay [6]. Also, the growth was -11.9% (active) in assay [7]; 10% in [8]; 13.6% in [9]; 0.35% (active) in assay [10]; -1.94% (active) in assay [11]; 1.38% (active) in [12]. The growth in [13] is 3.85% (active); in assay [14] it was -22.2% (active); in assay [15], 32.5%; in assay [16], 8.93% (active); in [17], 8.16% (active); in assay [18] it was -20.3% (active). The figures for the growth in assay [19] and in assay [20] were -5.65% (active) and -16.6% (active), respectively.
As to `COc1cc2c(O[C@@H]3OC[C@H](OC(C)=O)[C@H](OC(C)=O)[C@H]3O)c3c(c(-c4ccc5c(c4)OCO5)c2cc1OC)C(=O)OC3`, the growth in [1] was 2.53% (active); in assay [2], 61.5%; in assay [3], 36.9%; in assay [4], 10.7%; in assay [5] it was 12.4%; in assay [6] it was 20%. The growth in assay [7] is 5.65% (active); in assay [8], 43%; in [9], 42.4%; in assay [10] it was -43% (active); in assay [11] it was 25.6%; in assay [12] it was 1.41% (active). Moreover, the growth is 9% (active) in [13]; 6.09% (active) in assay [14]; 58.7% in [15]; 26.5% in assay [16]; 39.5% in assay [17]; 50% in [18]. Besides, the growth in assay [19] was 29%; in assay [20], 26%.
